Rows were chosen to be rich in hits. Some 2.8% of all compounds tested hit in one or more screens of this group.
PAFAH1B3 FP inh: PAFAH1B3 enzyme inhibitors, primary screen, biochemical, fluorescence polarization, human | Platelet-activating factor acetylhydrolase IB subunit alpha1 (Homo sapiens), Q15102 | recombinant PAFAH1B3, FP-rhodamine probe | inhibition, % at 3.39 µM | 340,000 tested, 0.28% active | AID 492972, 2010;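 active = inhibition above the screen-wide average of all tested compounds plus 3 SD, cut at about 25% in these data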
PAFAH2 FP inh: PAFAH2 enzyme inhibitors, primary screen, biochemical, fluorescence polarization, human. Platelet-activating factor acetylhydrolase 2, cytoplasmic (Homo sapiens), Q99487. 340,000 tested, 0.99% active. inhibition, % at 3.39 µM. AID 492956, 2010. recombinant PAFAH2, FP-rhodamine activity probe;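 active = inhibition above the mean over all tested compounds plus 3 SD, cut at about 30% in these data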;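 also: inhibitors block probe labeling of enzyme so polarization drops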
HTRA1 inhibitor: HTRA1 serine protease inhibitors, primary screen, biochemical, fluorescence polarization, HTS; recombinant HTRA1, FP-rhodamine activity-based probe; inhibition, % at 5.96 µM; Q92743; 340,000 tested, 0.5% active; in the data active = inhibition above about 36%
pPAFAH inh: pPAFAH enzyme inhibitors, primary screen, biochemical, fluorescence polarization, human | AID 463082, 2010 | 330,000 tested, 1.5% active | recombinant pPAFAH, FP-rhodamine probe fluorescence polarization | inhibition, % at 3.39 µM;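 active = inhibition above the mean inhibition across the screen plus 3 SD, cut at about 25% in these data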;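 also: inhibitors block binding of the rhodamine activity-based probe so polarization drops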
PAFAH1B2 inh: PAFAH1B2 enzyme inhibitors, primary screen, biochemical, fluorescence polarization, human | Platelet-activating factor acetylhydrolase IB subunit alpha2 (Homo sapiens), P68402 | recombinant PAFAH1B2, FP-rhodamine activity probe | inhibition, % at 3.39 µM | 340,000 tested, 1.2% active | AID 492953, 2010;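 active = inhibition above the mean of all tested compounds plus 3 SD, cut at about 24% in these data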
DAGLB inh: DAGLB lipase inhibitors, primary screen, biochemical, fluorescence, HTS | Diacylglycerol lipase-beta (Homo sapiens), Q8NCG7 | HEK293T DAGLB membrane lysate, EnzChek fluorogenic substrate | inhibition, % at 5.17 µM | 340,000 tested, 0.059% active | AID 504411, 2011; in the data active = inhibition above about 34%
Target sequence (Q8NCG7 whole entry, looked up): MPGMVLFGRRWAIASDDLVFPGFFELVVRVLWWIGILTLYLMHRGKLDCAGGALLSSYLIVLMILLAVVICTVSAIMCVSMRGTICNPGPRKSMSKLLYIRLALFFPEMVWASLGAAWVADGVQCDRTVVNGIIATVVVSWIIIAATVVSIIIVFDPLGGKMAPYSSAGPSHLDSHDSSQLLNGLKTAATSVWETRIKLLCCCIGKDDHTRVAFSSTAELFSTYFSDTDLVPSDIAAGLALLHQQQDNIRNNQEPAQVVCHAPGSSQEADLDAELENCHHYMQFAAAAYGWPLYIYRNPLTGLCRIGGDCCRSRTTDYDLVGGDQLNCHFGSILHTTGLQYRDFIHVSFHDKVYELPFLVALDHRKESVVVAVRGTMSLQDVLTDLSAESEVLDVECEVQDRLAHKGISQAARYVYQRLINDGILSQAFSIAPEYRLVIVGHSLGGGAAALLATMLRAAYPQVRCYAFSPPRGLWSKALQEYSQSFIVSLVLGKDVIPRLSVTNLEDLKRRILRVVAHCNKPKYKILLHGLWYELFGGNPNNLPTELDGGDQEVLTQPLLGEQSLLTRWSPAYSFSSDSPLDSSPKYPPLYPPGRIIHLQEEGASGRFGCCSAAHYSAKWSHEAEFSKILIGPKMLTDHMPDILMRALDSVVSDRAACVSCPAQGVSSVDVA
pPAFAH confirm: pPAFAH (PLA2G7) enzyme inhibitors, confirmation, biochemical, fluorescence polarization, human; shares compounds with pPAFAH inh; recombinant pPAFAH, FP-Rh probe fluorescence polarization; inhibition, % at 3.39 µM; 2,300 tested, 72% active;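 active = mean inhibition of the triplicate above the hit cutoff set for the earlier primary screen, cut at about 25% in these data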
Large screens that a line does not name were inactive (follow-up assays come after a bar, where shown).

CC(OC(=O)c1ccc(NC(=O)CC#N)cc1)C(=O)Nc1nc(-c2ccccc2)cs1 (stereo not drawn)	pPAFAH inh 53 | pPAFAH confirm inactive
Cc1ccc(-c2cc(-c3ccco3)c(C#N)c(=O)[nH]2)cc1	pPAFAH inh 35 | pPAFAH confirm inactive
CC(C)CC(=O)Nc1cccc(C(C)O)c1 (stereo not drawn)	none (no result: PAFAH1B3 FP inh, PAFAH2 FP inh, HTRA1 inhibitor, PAFAH1B2 inh, DAGLB inh)
COc1cc(NC(=O)CSc2nnc(-c3cc(C)on3)o2)cc(OC)c1	none
Cc1c(N/C(=N/S(=O)(=O)c2ccc(Cl)cc2)c2ccccc2)c(=O)n(-c2ccccc2)n1C	pPAFAH inh 82 (no result: PAFAH1B3 FP inh, PAFAH2 FP inh, HTRA1 inhibitor, PAFAH1B2 inh, DAGLB inh) | pPAFAH confirm inactive
C(=C\c1ccco1)/C1=NN(c2ccccc2)C(c2ccco2)C1 (stereo not drawn)	pPAFAH inh 40 | pPAFAH confirm inactive
O=C1CCCC2=C1C(c1cccs1)Nc1ccc3ncccc3c12 (stereo not drawn)	none
COC(=O)c1ccc(CN2C(=O)NC(Cc3c[nH]c4ccccc34)C2=O)cc1 (stereo not drawn)	none
CCCCCCN1C[C@H](n2cc(-c3ccc(F)cc3)nn2)[C@@H](O)C[C@@H]1c1ccc(C)cc1	none (no result: PAFAH1B3 FP inh, PAFAH2 FP inh, pPAFAH inh, PAFAH1B2 inh)
Cc1ccc(S(=O)(=O)N(C)C)cc1NC(=O)CN1C(=O)NC(Cc2ccccc2)C1=O (stereo not drawn)	pPAFAH inh 42 | pPAFAH confirm inactive
CCOC(=O)C1=C(COC(=O)C(CC)Oc2ccccc2)NC(=O)NC1C (stereo not drawn)	none
O=C(CCOc1ccccc1)Nc1ccnn1C1CCN(Cc2ccc(CO)o2)CC1	pPAFAH inh 43 | pPAFAH confirm inactive
Cc1ccc(C)c(NS(=O)(=O)c2ccc(OCC(=O)NCc3ccco3)cc2)c1	pPAFAH inh 39 | pPAFAH confirm inactive
Cc1cc(C)c(C(=O)OCC(=O)NCc2cccs2)c(C)c1	none
COc1ccccc1-n1c(SCC(=O)Nc2ccccc2C)nc(O)cc1=O	pPAFAH inh 81 | pPAFAH confirm inactive
Cc1ccc(NC(=O)C2Cc3ccccc3C(=O)O2)cc1 (stereo not drawn)	none
O=C(CNC(c1ccccc1)c1ccccc1)Nc1c(F)cccc1F	pPAFAH inh 89 | pPAFAH confirm inactive
O=C(NCCc1ccc(O)cc1)c1ccc(Cl)cc1	none
O=C(O)c1cccc(N/N=C/c2cc(Br)cc(Br)c2O)c1	PAFAH2 FP inh 37, pPAFAH inh 45 | pPAFAH confirm 44
O=C(Oc1cccc2cccnc12)c1ccco1	none
O=C(NCc1ccccc1)c1nnc(CS(=O)(=O)c2ccccc2)o1	pPAFAH inh 63 | pPAFAH confirm inactive
Cc1cc(C(=O)Nc2ccc3[nH]ccc3c2)no1	none
CC(C)c1ccc(NC2CCCN(C(=O)c3ccc4nccnc4c3)C2)cc1 (stereo not drawn)	none
CCCCOc1ccc(C(=O)Nc2ccc(S(=O)(=O)Nc3onc(C)c3C)cc2)cc1	none
Cc1cccc(CCNC(=O)CCc2nnc(CCc3ccccc3)o2)n1	none
O=C(O)c1cc(O)c2c(c1)C(=O)c1cccc(O)c1C2=O	PAFAH2 FP inh 34, pPAFAH inh 36 | pPAFAH confirm inactive
COc1ccc(N2CCN(C(=O)c3ccc(NS(=O)(=O)c4cccc(F)c4)cc3)CC2)cc1	none
COCc1cc(=O)n2[nH]c(-c3ccco3)cc2n1	none
CCc1ccccc1OCC(=O)Nc1cc(S(=O)(=O)N(CC)CC)ccc1N1CCOCC1	pPAFAH inh 49 | pPAFAH confirm inactive
CN(CCCn1ccc(N)nc1=O)Cc1ccco1	none (no result: PAFAH1B3 FP inh, PAFAH2 FP inh, pPAFAH inh, PAFAH1B2 inh)
NS(=O)(=O)c1ccc(CNC(=O)Cc2cccs2)cc1	pPAFAH inh 35 | pPAFAH confirm inactive
O=C(CCCN1C(=O)/C(=C\c2cccs2)SC1=S)Nc1ccccc1O	none (no result: PAFAH1B3 FP inh, PAFAH2 FP inh, pPAFAH inh, PAFAH1B2 inh)
Cc1nn(-c2ccccc2)c2sc(-c3n[nH]c(=S)o3)cc12	pPAFAH inh 52 | pPAFAH confirm 69
Cc1ccc(NC2=C/C(=N/S(=O)(=O)c3cccs3)c3ccccc3C2=O)cc1	PAFAH1B3 FP inh 45, pPAFAH inh 53 | pPAFAH confirm 65
Nc1ncnc2oc(-c3ccco3)c(-c3ccco3)c12	PAFAH1B3 FP inh 37, PAFAH2 FP inh 50, pPAFAH inh 42 | pPAFAH confirm inactive
CCCN(CCC)CCN1C(=O)C2C(C(=O)Nc3cccc(SC)c3)C3C=CC2(O3)C1C(=O)NC1CCCCC1 (stereo not drawn)	none
CC(C(=O)O)N1C(=O)/C(=C/C=C/c2ccco2)SC1=S (stereo not drawn)	PAFAH1B3 FP inh 26, PAFAH2 FP inh 50, pPAFAH inh 76 | pPAFAH confirm 46
Cc1ccc(S(=O)(=O)/N=C2/NC(=O)/C(=C/c3cc([N+](=O)[O-])ccc3O)S2)cc1	PAFAH1B3 FP inh 44, PAFAH2 FP inh 48, pPAFAH inh 41, PAFAH1B2 inh 61 | pPAFAH confirm 63
COc1ccc(S(=O)(=O)Nc2c(C)n(C)n(-c3ccccc3)c2=O)c(Cl)c1Cl	pPAFAH inh 62 | pPAFAH confirm inactive
CC(C)(C)c1cc(NC(=O)COC(=O)c2ccccc2O)n(-c2ccccc2)n1	none (no result: PAFAH1B3 FP inh, PAFAH2 FP inh, pPAFAH inh, PAFAH1B2 inh)
CCOc1cc(CNCCO)cc(Br)c1OCc1ccc(Cl)cc1Cl	pPAFAH inh 42 | pPAFAH confirm 30
O=C1/C(=C/C=C/c2ccco2)SC(=S)N1NS(=O)(=O)c1ccccc1	PAFAH1B3 FP inh 45, PAFAH2 FP inh 67, pPAFAH inh 74, PAFAH1B2 inh 32 | pPAFAH confirm 69
O=[N+]([O-])c1cc(C(F)(F)F)cc([N+](=O)[O-])c1NCCN1CCNCC1	none
COc1ccc(OC)c(N2C(=O)[C@@H]3C(c4ccccc4Cl)=NO[C@@H]3C2=O)c1	pPAFAH inh 38 | pPAFAH confirm inactive
Cc1cc(=O)[nH]c2cc(O)ccc12	none
CCOc1ccccc1CNC(=O)C(C)n1nc(C)c2c(C)n(-c3ccccc3)nc2c1=O (stereo not drawn)	pPAFAH inh 58 | pPAFAH confirm inactive
O=C(Oc1ccc(OC(=O)C2CCC2)cc1)C1CCC1	pPAFAH inh 42 | pPAFAH confirm inactive
O=C(NCc1ccccn1)c1cc2ccccn2n1	none
Nc1ncnc2c1c(-c1ccc(Oc3ccccc3)cc1)cn2C1CCCC1	pPAFAH inh 39 | pPAFAH confirm 38

Compound activity deposited in PubChem by The Scripps Research Institute Molecular Screening Center.
